From PubChem BioAssay (NCATS) come the findings set out here.

Structures are written as SMILES. “And” between values parts separate entries of the source, which are not always exact repeats. Equal values may be shown once. Results filed as inconclusive are left out. Unmarked numbers belong to inactive results. The source made the active and inactive calls. Calls follow the shape of the dose curve; as a rule, active = well fitted curve in the direction sought with a large enough effect; inconclusive = small, poorly fitted or top-dose-only effect, or another doubt; inactive = no such curve, though single readings can be large; an effect the other way counts as inactive or inconclusive.

Test [1] has as its target Cytochrome P450 3A7 (Homo sapiens) (UniProt P24462). Briefly: Cytochrome P450 family 3 subfamily A member 7 (CYP3A7) small molecule antagonists: luciferase biochemical qHTS assay (AID 1963596). Also: % is scaled to controls: 0 for no effect and ±100 for the full control effect; nearly all actives have a fitted effect of over 40% in size. The method in brief: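 Luminescence read-out (relative luminescence units) after 20 min with detection reagent, which stops the reaction. Enzyme, proluciferin substrate and compound preincubated 10 min, RT; NADPH regeneration system then started 1 h reaction. Ketoconazole as positive control.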

Test [2] in a line: Viability qHTS for spleen associated tyrosine kinase inhibitor (SYKi) drug resistant MV4-11 cells (AID 1963824). Also: nearly all actives have a fitted effect of over 35% in size. Also: potency is read from the fitted curve at half-maximal effect. In short, it runs like this:
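SYK-inhibitor-resistant MV4-11 AML cells were seeded at 500 per well onto compound and cultured 72 hours (37 °C, 5% CO2). CellTiter-Glo was then added, and after 10 min at room temperature, luminescence gave viability.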

Test [3] in a line: Cellular viability qHTS for adrenocortical cancer (ACC) cell line SW-13 (AID 1963989). Also: nearly all actives have a fitted effect of over 65% in size. Also: potency is read from the fitted curve at half-maximal effect.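 As to activity (max response): cells grown in serum-free medium with ITS supplement; % is scaled to controls: 0 for no effect and ±100 for the full control effect.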 The note with it: SW-13 ACC cells viability, CellTiter-Glo, 48 h; activity (max response): hits give low values. The method in brief:
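IC50 and maximal-response values come from four-parameter logistic fits of titration data. SW-13 cells in serum-free medium received compounds (up to 46 uM final) for 48 h before CellTiter-Glo luminescence.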

Test [4] can be described thus: Cellular viability qHTS for adrenocortical cancer (ACC) cell line NCI-H295R (AID 1963990). Also: nearly all actives have a fitted effect of over 60% in size. Also: potency is read from the fitted curve at half-maximal effect. The method in brief: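 Adrenocortical carcinoma cells, suspended at 300 000 cells/mL in serum-free DMEM plus ITS, rested overnight before pin transfer of compound. After two days' incubation, ATP-dependent luminescence was recorded and curve-fitted.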
Test [5] in a line: Quantitative highthroughput screen to assess conditional lethalithy of NOMO1 cells grown in RPMI1640 with untreated serum (RPMI+s) (AID 1963876).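 Also: 100% = DMSO wells and 0% = empty wells without cells; nearly all actives have a fitted effect of over 35% in size.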 The method in brief:
(§1)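 Each medium arm—HPLM with 10% dialyzed FBS, or RPMI1640 with 5 mM glucose and 10% untreated or dialyzed FBS—was screened against an 11-point, 3-fold compound titration for 48 h at 37 °C, with CellTiter-Glo luminescence as endpoint.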

Test [6] in a line: Quantitative highthroughput screen to assess conditional lethalithy of NOMO1 cells grown in RPMI1640 with dialyzed fetal bovine serum (RPMI+ds) (AID 1963877).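 Also: series mostly up to about 46 µM; 100% = DMSO control wells and 0% = empty wells; nearly all actives have a fitted effect of over 30% in size.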 The method in brief: as §1
Test [7] is described as follows: Quantitative highthroughput screen to assess conditional lethalithy of NOMO1 cells grown in Human Plasma-Like Medium with dialyzed fetal bovine serum (HPLM+ds) (AID 1963878).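 Also: 100% = DMSO wells and 0% = empty wells on each plate; nearly all actives have a fitted effect of over 35% in size.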 The method in brief: as §1
The nature of test [8]: Quantitative highthroughput screen to assess conditional lethalithy of P12 Ichikawa cells grown in Human Plasma-Like Medium with dialyzed fetal bovine serum (HPLM+ds) (AID 1963879). Also: series mostly up to about 46 µM; nearly all actives have a fitted effect of over 35% in size. The settings on record: Potency: viability. In short, it runs like this:
as §1

The nature of test [9]: Quantitative highthroughput screen to assess conditional lethalithy of P12 Ichikawa cells grown in RPMI1640 with dialyzed fetal bovine serum (RPMI+ds) (AID 1963880). The settings on record: Potency: P12-Ichikawa viability. The method in brief:
as §1

Test [10] is described as follows: Quantitative highthroughput screen to assess conditional lethalithy of P12 Ichikawa cells grown in RPMI1640 with untreated serum (RPMI+s) (AID 1963881). The settings on record: Potency: viability. In short, it runs like this:
as §1

Test [11] is described as follows: Quantitative highthroughput screen to assess conditional lethalithy of SEM cells grown in Human Plasma-Like Medium with dialyzed fetal bovine serum (HPLM+ds) (AID 1963882). The method in brief: as §1
The nature of test [12]: Quantitative highthroughput screen to assess conditional lethalithy of SEM cells grown in RPMI1640 with unreated serum (RPMI+s) (AID 1963883). The method in brief: as §1

Cytochrome P450 3A7 (Homo sapiens), sequence (P24462 whole entry, looked up): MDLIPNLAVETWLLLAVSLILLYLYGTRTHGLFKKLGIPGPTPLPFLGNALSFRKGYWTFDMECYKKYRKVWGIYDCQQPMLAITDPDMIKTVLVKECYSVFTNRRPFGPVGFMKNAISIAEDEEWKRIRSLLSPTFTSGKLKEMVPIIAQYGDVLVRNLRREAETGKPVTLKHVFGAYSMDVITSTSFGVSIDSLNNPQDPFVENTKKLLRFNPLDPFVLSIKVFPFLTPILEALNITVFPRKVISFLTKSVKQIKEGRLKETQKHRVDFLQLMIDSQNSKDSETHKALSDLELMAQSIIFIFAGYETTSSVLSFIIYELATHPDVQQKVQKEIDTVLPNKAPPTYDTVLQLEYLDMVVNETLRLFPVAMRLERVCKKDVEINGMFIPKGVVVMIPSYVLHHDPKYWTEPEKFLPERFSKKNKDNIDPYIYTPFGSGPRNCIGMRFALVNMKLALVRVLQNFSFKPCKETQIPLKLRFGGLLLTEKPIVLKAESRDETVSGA

Consider `O=c1[nH]c(=O)n([C@H]2C[C@H](O)[C@@H](CO)O2)cc1Br`, for which the Potency result in [1] and in test [4] was “inactive” each time. For the same molecule, in test [2], the Potency was 8410 nM (active). In addition, in test [3], the activity (max response) was -6.63%.

Take `Cc1[nH]c(=O)c(C#N)cc1-c1ccc2nccn2c1`: the Potency result in test [1], in [5], in test [6], in test [7], in [8] and in test [9] was “inactive” in each case. Further, the Potency entry in test [10], in test [11], in test [12] and in test [4] was “inactive” each time. The activity (max response) in test [3] was 11.7%.

Consider `COC(=O)c1nc(Cl)c(Cl)nc1N`, for which the Potency entry in test [1] is “inactive”. Besides, the Potency in [2] was 596 nM (active); in test [3], 8200 nM (active); in test [4], 103 nM (active).

As to `C[C@H]1O[C@@H](O[C@H]2CC[C@@]3(C)[C@H](CC[C@@H]4[C@@H]3C[C@@H](O)[C@]3(C)[C@@H](C5=CC(=O)OC5)CC[C@]43O)C2)C[C@H](O)[C@@H]1O[C@H]1C[C@H](O)[C@H](O[C@H]2C[C@H](O)[C@H](O[C@@H]3O[C@H](CO)[C@@H](O)[C@H](O)[C@H]3O)[C@@H](C)O2)[C@@H](C)O1`, in test [1], the Potency result was “inactive”. Besides, the Potency in [2] is 133 nM (active); in test [3], 82 nM (active); in test [4] it was 164 nM (active).

As to `CC(C)=CCNc1ncnc2c1ncn2[C@@H]1O[C@H](CO)[C@@H](O)[C@H]1O`, the Potency result in test [1] was “inactive”. In addition, the Potency in test [2] is 580 nM (active); in [4] it was 7310 nM (active).

`CC(C)=CCC/C(C)=C/CC/C(C)=C/CCC(=O)OC/C=C(\C)CCC=C(C)C`: the Potency entry in test [1], in test [2] and in [4] was “inactive” throughout. Moreover, the activity (max response) in test [3] is 14.2%.

On to `CC(=O)OCC(=O)[C@@]12N=C(C)O[C@@H]1C[C@H]1[C@@H]3CCC4=CC(=O)C=C[C@]4(C)[C@H]3[C@@H](O)C[C@@]12C`, for which the Potency result in [1], in [2] and in test [4] was “inactive” in each case. Besides, the activity (max response) in test [3] is 11.7% and 0.528%.

For the molecule `CC(=O)c1ccc(OCC(=O)N2CCCCC2)cc1`, the Potency result in [1], in test [2] and in [4] was “inactive” in each case. The activity (max response) in test [3] was 7.54%.

For the molecule `Cc1cccc(Oc2cnc(=O)[nH]c2)c1`, the Potency result in test [1], in [2] and in [4] was “inactive” throughout. Further, in test [3], the activity (max response) was 6.68%.

Turning to `Cc1c(C(=O)N2CCOc3ccc(-c4ccc(N)nc4)cc3C2)ccc(S(C)(=O)=O)c1F`, the Potency entry in test [1] was “inactive”. Besides, the Potency in [2] is 3260 nM (active); in test [4], 8910 nM (active).

Turning to `N#C[C@H]1C[C@H]2C[C@@H]2N1C(=O)[C@@H](N)C12CC3CC(CC(O)(C3)C1)C2`, the Potency entry in test [1], in test [8], in [9], in test [10] and in [4] was “inactive” in each case. Besides, in [3], the activity (max response) was 11.7%.

As for `CC(=O)Nc1c(I)c(NC(C)=O)c(I)c(C(=O)O)c1I`, the Potency result in test [1] and in [4] was “inactive” throughout. Further, the activity (max response) in test [3] is 2.04%.
